Rows were chosen to be rich in hits. Some 3.4% of all compounds tested hit in one or more screens of this group.
PLC-gamma1 inh: PLC-gamma1 enzyme inhibitors, primary screen, biochemical, fluorescence, purified enzyme; 1-phosphatidylinositol 4,5-bisphosphate phosphodiesterase gamma-1 (Homo sapiens), P19174; fluorogenic substrate; inhibition, % at 12.2 µM; 0.84% of 370,000 active; AID 720700, 2013; in the data active means inhibition above about 9.5%
sPLA2-III inh: human group III sPLA2 inhibitors, primary screen, biochemical, QFRET, BODIPY PC-A2 liposome substrate. QFRET BODIPY PC-A2 liposome hydrolysis, fluorescence. AID 743126, 2013. inhibition, % at 12.2 µM. Group 3 secretory phospholipase A2 (Homo sapiens), Q9NZ20. 0.56% of 370,000 active;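 active means inhibition above mean plus 3 SD of compounds lying within the high and low control bounds, cut at about 19% in these data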;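 further: 0% = median of test compound wells and 100% = no enzyme DMSO wells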
PLC-beta3 inh: human PLC-beta3 inhibitors, primary screen, biochemical, fluorescence; 1-phosphatidylinositol 4,5-bisphosphate phosphodiesterase beta-3 (Homo sapiens), Q01970; Purified PLC-beta3, fluorogenic substrate; inhibition, % at 12.2 µM; 0.18% of 370,000 active; AID 720704, 2013; in the data active means inhibition above about 11%;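 further: 0% = median of compound wells on plate and 100% = full blocker control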
ADAM10 inh: human ADAM10 inhibitors, primary screen, biochemical, QFRET, HTS | Disintegrin and metalloproteinase domain-containing protein 10 (Homo sapiens), O14672 | recombinant ADAM10, EDANS/DABCYL FRET peptide cleavage, 3 h | inhibition, % at 7 µM | 0.62% of 370,000 active | AID 720582, 2013;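 active means inhibition above a per-campaign cutoff equal to the mean of compounds falling between control-based bounds plus 3 SD, cut at about 20% in these data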;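 further: 0% = DMSO wells while the 100% control is not disclosed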
Target sequence (O14672 214-748 limits assumed): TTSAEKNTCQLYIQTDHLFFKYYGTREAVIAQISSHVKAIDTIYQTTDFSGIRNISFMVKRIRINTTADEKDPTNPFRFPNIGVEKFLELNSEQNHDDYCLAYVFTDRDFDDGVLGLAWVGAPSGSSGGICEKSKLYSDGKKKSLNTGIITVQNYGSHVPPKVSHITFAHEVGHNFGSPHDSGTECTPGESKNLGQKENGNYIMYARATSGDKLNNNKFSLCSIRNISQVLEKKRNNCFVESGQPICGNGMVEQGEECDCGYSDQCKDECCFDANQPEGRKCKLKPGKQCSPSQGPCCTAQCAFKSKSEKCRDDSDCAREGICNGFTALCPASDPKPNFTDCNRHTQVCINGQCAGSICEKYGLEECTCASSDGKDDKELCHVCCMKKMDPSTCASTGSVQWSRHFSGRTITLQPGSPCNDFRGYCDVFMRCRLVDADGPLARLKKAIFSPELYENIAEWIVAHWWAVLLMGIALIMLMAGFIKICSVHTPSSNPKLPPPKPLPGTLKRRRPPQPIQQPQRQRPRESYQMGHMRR
ADAM17 inh: ADAM17 inhibitors, primary screen, biochemical, QFRET; Disintegrin and metalloproteinase domain-containing protein 17 (Homo sapiens), P78536; recombinant ADAM17, EDANS/DABCYL FRET peptide cleavage; inhibition, % at 6.95 µM; 0.83% of 370,000 active; AID 720648, 2013;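 active means inhibition above the mean of compounds lying between control limits plus 3 SD, set per campaign, cut at about 8.5% in these data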;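 further: 0% = DMSO-only wells as the low control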
KLK7 zymogen act: proKLK7 zymogen activators, primary screen, biochemical, fluorescence intensity. Kallikrein-7 (Homo sapiens), P49862. AID 652039, 2013. 0.9% of 370,000 active. activation, % at 7 µM. purified proKLK7, EDANS-DABCYL substrate fluorescence; 100% is mature enzyme control, 0% vehicle;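 active means activation above the mean of all tested compounds plus 3 SD, computed per campaign excluding outliers beyond control limits, cut at about 13% in these data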
Numbers without * were called inactive; i = inactive; ! = a repeat was not active.

SMILES	PLC-gamma1 inh	sPLA2-III inh	PLC-beta3 inh	ADAM10 inh	ADAM17 inh	KLK7 zymogen act
Cc1c(NC(=O)CN2CC(C)OC(C)C2)c(=O)n(-c2ccccc2)n1C (stereo not drawn)	14*!	7	2	-8	-4	0
C=CCN1[C@@H](C)[C@H](c2ccccc2)Oc2cccc(NCC(C)C)c2S1(=O)=O	-5	8	-4	-8	-6	-1
O=C(Nc1ccc(Oc2ccccc2)cc1)c1csc([C@@H]2O[C@H](CO)[C@H](O)[C@H](O)[C@H]2O)n1	9.7*	0	4	-1	6	-1
CC(C)N(C(=O)[C@H]1C[C@H](CC(=O)NCc2ccco2)C(=O)N2CCc3c([nH]c4cc(-c5ccco5)ccc34)[C@]12C)C(C)C	-281	-13	-430	-223	-75	35*
COc1ccc(CNC(=O)C[C@H]2C[C@H](C(=O)N3CCCCC3)[C@@]3(C)c4[nH]c5cc(-c6ccco6)ccc5c4CCN3C2=O)cc1OC	-245	-14	-325	-244	-68	68*
CCOc1ccccc1/C=N/NC(=O)Cc1csc(Nc2cccc(C(F)(F)F)c2)n1	0	-17	-4	9	7	0
C[C@H](CO)N1C[C@H](C)[C@@H](CN(C)S(=O)(=O)c2ccc(F)cc2)Oc2ccc(NC(=O)Cc3ccccc3)cc2C1=O	1	-6	0	4	-2	1
O=C(Nc1ccc(Cl)cc1Cl)c1cccc(N2C(=O)C=CC2=O)c1	-18	23*	-32	-10	-5	0
O=C(CC(O)(c1ccccc1)c1ccccc1)Nc1ccccn1	0	-4	1	-3	-5	-1
Cc1cccc(NC(=O)CNC(=O)[C@@H](Cc2ccccc2)NC(=O)[C@H]2O[C@@H](n3ccc(N)nc3=O)[C@H](O)[C@@H]2O)c1C	3	10	2	-9	-6	0
CCc1nnc(NC(=O)C2CCCN(c3nc4ccccc4s3)C2)s1 (stereo not drawn)	11*	-3	-88	4	-3	0
COCCNC(=S)Nc1cc2oc3ccccc3c2cc1OC	3	12	-3	2	-1	0
Cc1cc2c(nc1C)CCCN2Cc1ccccc1C(F)(F)F	-119	-4	-157	-252	-70	1
CN1C(=O)c2ccccc2NC(=O)[C@]12O[C@@H]2c1cccc(O)c1	-5	-12	-9	-19	-3	-1
CCN(CC)S(=O)(=O)c1ccc2oc(C(=O)NCc3ccc(F)cc3)c(C)c2c1	0	-27	3	22*	8.8*	0
NC(=S)Nc1cc2ccccc2c2ccccc12	-28	13	-34	-109	-27	14*
COc1ccc(Nc2ccc3c(c2)=NC2(CCCCC2)[N+]=3[O-])cc1	-3	14	-5	6	9.7*	0
COc1ccc(OC)c(CN2CCN(C(=O)c3cccc4ccccc34)CC2)c1	13*	-6	3	7	4	1
O=C(CSc1ccc(-c2ccncc2)nn1)c1ccc(Cl)cc1	0	-32	-1	6	2	0
Cc1ccc2ccc(C(Nc3ccccn3)c3ccccc3)c(O)c2n1 (stereo not drawn)	-5	16	-6	25*	8	1
CC(OC(=O)/C=C/c1ccc2ccccc2n1)C(=O)Nc1ccc(S(N)(=O)=O)cc1 (stereo not drawn)	-4	-3	-4	-37	-14	-4
CC(C)(C)OC(=O)NCc1ccc(CNC(=O)c2nc[nH]c2C(=O)NCc2ccc(CNC(=O)OC(C)(C)C)cc2)cc1	-4	-8	-3	11	12*	0
Cc1ccc(SCc2c(C(=O)N/N=C/c3ccc4c(c3)OCO4)nnn2-c2nonc2N)cc1	-1	1	-4	-7	-1	0
